# Experimental data as given in PubChem BioAssay (EPA / NIEHS).
# Records with an inconclusive call do not appear. Calls of active or inactive are those of the source. The calls were made as follows, unless noted: active = hit-call score of the fitted dose curve at least 0.9, where 1 is the maximum; inactive = score below 0.9. Peptide text beside a SMILES is read from it.
# Biological target: Ratio of Nucleoli Translocation and Cytoplasm, AR (gene 367) (UniProt P10275)
# Experiment: UPITT_HCI_U2OS_AR_TIF2_Nucleoli_Cytoplasm_Ratio_Antagonist: University of Pittsburgh U2OS Androgen Receptor-Transcriptional Intermediary Factor 2 (AR-TIF2) Antagonism High Content Imaging Assay for Ratio of Nucleoli Translocation and Cytoplasm (AID 2283999; active = hit-call score of the fitted dose curve at least 0.9, where 1 is the maximum;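 also: antagonists lower the DHT-driven ratio of nucleolar to cytoplasmic red signal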)
# In short: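 U2OS cells expressing RFP-tagged human AR and GFP-tagged TIF2; compounds tested at 20 uM final (0.2% DMSO) in primary screen, 0.195–50 uM (0.5% DMSO) for concentration response. Readout: nucleolar-to-cytoplasmic red fluorescence ratio by high-content imaging, fitted relative to DHT.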
# Ratio of Nucleoli Translocation and Cytoplasm, AR (gene 367), sequence (P10275 whole entry, looked up): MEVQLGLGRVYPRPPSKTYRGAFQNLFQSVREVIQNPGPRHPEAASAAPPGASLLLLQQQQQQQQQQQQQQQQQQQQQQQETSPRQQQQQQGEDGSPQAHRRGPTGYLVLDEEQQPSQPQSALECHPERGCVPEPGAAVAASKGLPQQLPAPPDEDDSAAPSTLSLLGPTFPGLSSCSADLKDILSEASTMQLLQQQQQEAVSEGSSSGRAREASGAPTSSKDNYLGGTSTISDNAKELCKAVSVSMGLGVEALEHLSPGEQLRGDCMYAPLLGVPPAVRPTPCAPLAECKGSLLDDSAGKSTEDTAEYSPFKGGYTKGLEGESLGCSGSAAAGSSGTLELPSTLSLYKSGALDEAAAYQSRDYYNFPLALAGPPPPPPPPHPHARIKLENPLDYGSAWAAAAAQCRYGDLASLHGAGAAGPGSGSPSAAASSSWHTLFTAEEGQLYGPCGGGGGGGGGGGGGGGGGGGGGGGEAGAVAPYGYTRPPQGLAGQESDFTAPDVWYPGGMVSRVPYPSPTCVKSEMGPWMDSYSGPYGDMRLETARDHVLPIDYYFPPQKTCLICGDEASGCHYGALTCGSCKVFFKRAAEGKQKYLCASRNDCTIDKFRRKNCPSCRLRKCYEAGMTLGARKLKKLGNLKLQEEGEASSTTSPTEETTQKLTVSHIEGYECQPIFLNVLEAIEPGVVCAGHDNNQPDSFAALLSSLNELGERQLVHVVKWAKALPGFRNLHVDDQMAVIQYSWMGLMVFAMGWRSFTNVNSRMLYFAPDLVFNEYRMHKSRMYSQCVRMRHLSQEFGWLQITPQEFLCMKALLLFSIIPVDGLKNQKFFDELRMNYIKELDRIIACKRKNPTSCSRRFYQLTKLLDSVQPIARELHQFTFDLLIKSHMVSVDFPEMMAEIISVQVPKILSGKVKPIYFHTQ
row,Structure (SMILES),outcome
1,CN(C)Cc1cc(CN(C)C)c(O)c(CN(C)C)c1,inactive
2,Oc1ccc(/C=C/c2cc(O)cc(O)c2)cc1,inactive
3,Cc1ccc(C)c(OCCCC(C)(C)C(=O)O)c1,inactive
4,O=C(O)c1ccc2c(c1)C(=O)OC2=O,inactive
5,C=C1C[C@H]2[C@@H]3C=C(C)C4=CC(=O)CC[C@]4(C)[C@H]3CC[C@]2(C)[C@@]1(OC(C)=O)C(C)=O,inactive
6,COc1ccc(C(=O)c2ccccc2)c(O)c1,inactive
7,CC(=O)OCc1ccccc1,inactive
8,CCCCCC[C@@H](O)C/C=C\CCCCCCCC(=O)OCC(O)CO (stereo not given in full),inactive
9,c1ccc2c(c1)[nH]c1ccccc12,inactive
10,CCCCCCCCCCCCCC(=O)OC(C)C,inactive
11,CCc1cccc(C)c1N,inactive
12,Oc1ccc(-c2ccccc2)c(Cl)c1,inactive

# Biological target: Ratio of Nucleoli Translocation and Cytoplasm, AR (gene 367) (UniProt P10275)
# Experiment: UPITT_HCI_U2OS_AR_TIF2_Nucleoli_Cytoplasm_Ratio_Agonist: University of Pittsburgh U2OS Androgen Receptor-Transcriptional Intermediary Factor 2 (AR-TIF2) Agonism High Content Imaging Assay for Ratio of Nucleoli Translocation and Cytoplasm (AID 2284000; active = hit-call score of the fitted dose curve at least 0.9, where 1 is the maximum;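 also: hits raise the red nucleolar to cytoplasm ratio above vehicle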)
# In short: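 U2OS cells expressing RFP-tagged human AR and GFP-tagged TIF2 were imaged by high-content fluorescence microscopy. The endpoint is the ratio of nucleolar to cytoplasmic red fluorescence, fitted for gain of signal relative to DMSO. Concentration-response spanned 0.195 to 50 uM final (0.5% DMSO).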
row,Structure (SMILES),outcome
1,CCC(C)c1ccccc1 (stereo not given),inactive
2,CC(=O)OC1CCCCC1C(C)(C)C (stereo not given),inactive
3,CN(C)Cc1cc(CN(C)C)c(O)c(CN(C)C)c1,inactive
4,CCCCC(CC)COC(=O)/C=C/c1ccc(OC)cc1 (stereo not given),inactive
5,Cc1ccc(C)c(OCCCC(C)(C)C(=O)O)c1,inactive
6,C=C1C[C@H]2[C@@H]3C=C(C)C4=CC(=O)CC[C@]4(C)[C@H]3CC[C@]2(C)[C@@]1(OC(C)=O)C(C)=O,inactive
7,CC(=O)OCc1ccccc1,inactive
8,CCCCCC[C@@H](O)C/C=C\CCCCCCCC(=O)OCC(O)CO (stereo not given in full),inactive
9,c1ccc2c(c1)[nH]c1ccccc12,inactive
10,N#Cc1ccc(C(c2ccc(C#N)cc2)n2cncn2)cc1,inactive
11,CCCCCCCCCCCCCC(=O)OC(C)C,inactive
12,CCCCCCCCCC(C)=O,inactive
13,Oc1ccc(-c2ccccc2)c(Cl)c1,inactive

# Test system: not listed separately
# Experiment: CCTE_Shafer_MEA_acute_spike_number: CCTE's Neural Acute Assay for Total Number of Spikes, Shafer Lab (AID 2284008);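 as to AC50: curve fitted for decrease in spike count so AC50 reflects inhibitors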
# In short: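 Primary rat cortical neurons on 16-electrode MEA wells; on DIV 13 or 15, 40-min baseline then 40-min recording with compound (0.03-40 uM) at 37 C. Spikes detected at 8x rms noise; percent change versus baseline, DMSO as negative control.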
Structure (SMILES),outcome,AC50
Nc1nc(N)nc(-c2ccccc2)n1,inactive,–
CC(CCC(=O)O)(c1ccc(O)cc1)c1ccc(O)cc1,inactive,–
CCCCCCCCCCCC(=O)N(C)CC(=O)O,inactive,–
c1ccc(Nc2cccc3ccccc23)cc1,–,1080 nM (active)
CC1(C)CC(O)CC(C)(C)N1[O],inactive,–
COC(=O)[C@H](Cc1ccccc1)NC(=O)[C@@H](N)CC(=O)O (H-Asp-Phe-OMe),inactive,–
Oc1ccccc1Cc1ccccc1O,–,207 nM (active)
CC(C)C(=O)OCCc1ccccc1,inactive,–
Nc1cccc(N)n1,–,5.05 nM (active)

# Test system: not listed separately
# Experiment: CCTE_Shafer_MEA_acute_firing_rate_mean: CCTE's Neural Acute Assay for Mean Firing Rate, Shafer Lab (AID 2284009);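 also: analyzed for loss of signal so actives lower firing rate relative to DMSO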
# In short: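 Read-out: well-mean spike rate (spikes/recording length/electrodes), % change from 40 min pre-dose baseline to 40 min with compound. Rat cortical cultures, DIV 13 or 15, 37 C; 0.03-40 uM; DMSO as negative control.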
Structure (SMILES),outcome,AC50
Nc1nc(N)nc(-c2ccccc2)n1,inactive,–
CC(CCC(=O)O)(c1ccc(O)cc1)c1ccc(O)cc1,inactive,–
CCCCCCCCCCCC(=O)N(C)CC(=O)O,inactive,–
c1ccc(Nc2cccc3ccccc23)cc1,–,979 nM (active)
CC1(C)CC(O)CC(C)(C)N1[O],inactive,–
COC(=O)[C@H](Cc1ccccc1)NC(=O)[C@@H](N)CC(=O)O (H-Asp-Phe-OMe),inactive,–
Oc1ccccc1Cc1ccccc1O,–,207 nM (active)
CC(C)C(=O)OCCc1ccccc1,inactive,–
Nc1cccc(N)n1,–,3.19 nM (active)

# Test system: not listed separately
# Experiment: CCTE_Harrill_HTTr_Viability_MCF7: CCTE's 6-hour Cell Viability Assessment for the High-Throughput Transcriptomics (HTTr) Platform, in MCF-7 cells cultured in DMEM + 10% fetal bovine serum, Harrill Lab (AID 2284010)
# In short: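 Membrane integrity was scored by high-content imaging of propidium iodide dye exclusion after a 6 h exposure across an eight-point dilution series. Data were fitted bidirectionally relative to DMSO as negative control and baseline.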
row,Structure (SMILES),outcome
1,CCC(C)c1ccccc1 (stereo not given),inactive
2,CC(=O)OC1CCCCC1C(C)(C)C (stereo not given),inactive
3,Oc1ccc(/C=C/c2cc(O)cc(O)c2)cc1,inactive
4,Cc1ccc(C)c(OCCCC(C)(C)C(=O)O)c1,inactive
5,O=C(O)c1ccc2c(c1)C(=O)OC2=O,inactive
6,CCCCC/C=C\C/C=C\CCCCCCCC(=O)O,inactive
7,COc1cc(O)c(C(=O)c2ccccc2)cc1S(=O)(=O)O,inactive
8,C=C1C[C@H]2[C@@H]3C=C(C)C4=CC(=O)CC[C@]4(C)[C@H]3CC[C@]2(C)[C@@]1(OC(C)=O)C(C)=O,inactive
9,COc1ccc(C(=O)c2ccccc2)c(O)c1,inactive
10,CC1(C)CC(O)CC(C)(C)N1[O],inactive
11,CC(=O)OCc1ccccc1,inactive
12,Oc1ccccc1Cc1ccccc1O,inactive
13,c1ccc2c(c1)[nH]c1ccccc12,inactive
14,N#Cc1ccc(C(c2ccc(C#N)cc2)n2cncn2)cc1,inactive
15,CCCCCCCCCCCCCC(=O)OC(C)C,inactive
16,Oc1ccc(-c2ccccc2)c(Cl)c1,inactive

# Test system: not listed separately
# Experiment: CCTE_Harrill_HTTr_Apoptosis_MCF7: CCTE's 6-hour Apoptosis Assessment for the High-Throughput Transcriptomics (HTTr) Platform, in MCF-7 cells cultured in DMEM + 10% fetal bovine serum, Harrill Lab (AID 2284011)
# In short: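 MCF-7 cells in DMEM + 10% fetal bovine serum were exposed to chemicals for 6 hours over an eight-point dilution series. Caspase-3/7 activation was imaged by high content imaging with CellEvent Caspase 3/7 Green; bidirectional fitting used DMSO as baseline.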
row,Structure (SMILES),outcome
1,CCC(C)c1ccccc1 (stereo not given),inactive
2,CC(=O)OC1CCCCC1C(C)(C)C (stereo not given),inactive
3,Oc1ccc(/C=C/c2cc(O)cc(O)c2)cc1,inactive
4,Cc1ccc(C)c(OCCCC(C)(C)C(=O)O)c1,inactive
5,O=C(O)c1ccc2c(c1)C(=O)OC2=O,inactive
6,CCCCC/C=C\C/C=C\CCCCCCCC(=O)O,inactive
7,COc1cc(O)c(C(=O)c2ccccc2)cc1S(=O)(=O)O,inactive
8,C=C1C[C@H]2[C@@H]3C=C(C)C4=CC(=O)CC[C@]4(C)[C@H]3CC[C@]2(C)[C@@]1(OC(C)=O)C(C)=O,inactive
9,COc1ccc(C(=O)c2ccccc2)c(O)c1,inactive
10,CC1(C)CC(O)CC(C)(C)N1[O],inactive
11,CC(=O)OCc1ccccc1,inactive
12,Oc1ccccc1Cc1ccccc1O,inactive
13,c1ccc2c(c1)[nH]c1ccccc12,inactive
14,N#Cc1ccc(C(c2ccc(C#N)cc2)n2cncn2)cc1,inactive
15,CCCCCCCCCCCCCC(=O)OC(C)C,inactive
16,Oc1ccc(-c2ccccc2)c(Cl)c1,inactive
